The results in this text go back to PubChem BioAssay.

In one test the target is Albumin (Bos taurus) (UniProt P02769). Description: bovine serum albumin binders on microarray, profiling panel, artefact control for SMM control protein annotation, biochemical, small-molecule microarray, Alexa647 label, 635/667 nm fluorescence (AID 1118).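 Also: score merges 667 nm emission intensity and signal-to-noise per printed compound spot.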 Particulars: BSA-A647 binding, fluorescence 635 nm, higher = more signal.
A short description of test [1]: small-molecule microarray binders of probe aXIP, primary screen, biochemical, NeuroSMM set, 635/667 nm fluorescence (AID 1119).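 Also: probe is the protein aXip251-270 applied at 1 µg/mL to compound-printed slides; binding of probe to printed compounds measured as 667 nm fluorescence plus signal to noise.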 As to conditions: higher = more signal, called active from +8 up or from −8 down.
The nature of test [2]: small-molecule binders of probe aNOTCH3, primary screen, biochemical, small-molecule microarray, 635/667 nm fluorescence (AID 1120).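 Also: probe is a biotin-tagged antibody raised against NOTCH3 rather than NOTCH3 protein; score merges spot fluorescence near 667 nm with spot signal to noise.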 As to conditions: higher = more signal.
Test [3] in a line: small-molecule binders of probe aNOTCH2, primary screen, biochemical, small-molecule microarray, 635/667 nm fluorescence (AID 1121).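 Also: score merges feature fluorescence read at 667 nm with its signal to noise.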 Particulars: higher = more signal.
In test [4] the target is Carbonic anhydrase 2 (Homo sapiens) (UniProt P00918). Description: CAII small-molecule binders, profiling panel, biochemical, small-molecule microarray, Alexa647-labelled CAII (AID 1122). Particulars: CAII-A647 binding fluorescence, higher = more signal.
Test [5] can be described thus: COS7 lysate on small-molecule microarray, probe aHis, 635 nm (AID 1123).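 Also: z-score combines 667nm fluorescence intensity with signal-to-noise per printed compound spot.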 As to conditions: COS7 cell lysate, fluorescence, higher = more signal.
The nature of test [6]: compound binding in COS7 lysate, probe aLAP1, primary screen, cell lysate, small-molecule microarray (AID 1124).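 Also: lysate comes from COS7 cells expressing LAP1 and is applied at 0.3 µg/mL; score merges spot fluorescence near 667 nm with signal-to-noise over triplicate slides.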 As to conditions: probe aLAP1, fluorescence, higher = more signal.
The test system of another test is Sam68 (KHDRBS1). Description: Sam68 small-molecule binders, primary screen, biochemical, small-molecule microarray, 635 nm fluorescence (AID 1125).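 Also: score merges 667 nm channel intensity with signal to noise over triplicate slides.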 Particulars: small-molecule microarray binding, higher = more signal.
Test [7] concerns Chordin-like protein 2 (CHRDL2). Description: CHRDL2 small-molecule binders, primary screen, biochemical, small-molecule microarray, 635 nm fluorescence (AID 1126).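 Also: printed compound slides probed with Chrdl2 protein at 4 µg/mL for 1 h at 4 C; score merges 667 nm emission intensity with signal to noise over three replicate slides.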 As to conditions: small-molecule microarray binding, fluorescence 635 nm; higher = more signal.
The target in test [8] is Concanavalin-A (Canavalia ensiformis) (UniProt P02866). Description: ConA small-molecule binders, primary screen, artefact control for SMM control protein annotation, biochemical, small-molecule microarray, Alexa647 label, 635 nm (AID 1127).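 Also: z combines 667 nm emission intensity with signal-to-noise across three replicate slides.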 Particulars: ConA-A647 binding fluorescence, higher = more signal.
Test [9] in a line: anti-His antibody binders, primary screen, artefact control for SMM control protein annotation, biochemical, small-molecule microarray, 635 nm fluorescence (AID 1128).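 Also: score merges feature fluorescence with signal-to-noise for each printed compound spot.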 As to conditions: anti-His Alexa647 antibody binding, higher = more signal.
The subject of test [10] is Human papillomavirus type 1a E7 protein (residues 1-88). Description: HPV1a E7 small-molecule binders, primary screen, biochemical, small-molecule microarray, residues 1-88, 635 nm (AID 1129). As to conditions: small-molecule microarray binding, fluorescence 635 nm; higher = more signal.
Test [11] concerns the target Focal adhesion kinase 1 (Homo sapiens) (UniProt Q05397). Description: small-molecule microarray binders of FAK, primary screen, biochemical, 635/667 nm fluorescence, BSA, DTT (AID 1130).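 Also: composite of spot emission at 667 nm and signal to noise over triplicate slides.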 As to conditions: PTK2 binding, 635 nm fluorescence, higher = more signal.
The test system of test [12] is Fibrinogen (Alexa647-labelled). Description: fibrinogen binders on compound microarrays, profiling panel, artefact control for SMM control-protein annotation, biochemical, small-molecule microarray, 635/667 nm fluorescence (AID 1131).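 Also: z-score merges 667 nm fluorescence with per-spot signal-to-noise over triplicate slides.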 Particulars: fibrinogen-A647 binding fluorescence, higher = more signal.
Test [13] concerns the target Follistatin (Homo sapiens) (UniProt P19883). Description: follistatin binders on small-molecule microarrays, primary screen, biochemical, small-molecule microarray, 635/667 nm fluorescence (AID 1132). As to conditions: FST binding, 635 nm fluorescence, higher = more signal.
Test [14] has as its target Fibroblast growth factor 2 (Homo sapiens) (UniProt P09038). Description: FGF2 binders on small-molecule microarrays, primary screen, biochemical, small-molecule microarray, 635/667 nm fluorescence (AID 1133). As to conditions: small-molecule microarray binding, FGF2, fluorescence 635/667; higher = more signal.
The nature of test [15]: mitochondrial membrane potential change in A549 cells, profiling panel, cell-based, JC-1 fluorescence, basal, 24 h, 100 nL (AID 1138).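 Also: A549 lung adenocarcinoma cells under basal conditions with no added stimulus; test concentration not given here.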 Particulars: higher = more signal.
In another test the test system is Lefty1. Description: Lefty1 binders on small-molecule microarrays, primary screen, biochemical, small-molecule microarray, 635/667 nm fluorescence (AID 1139). Particulars: small-molecule microarray binding, fluorescence 635/667; higher = more signal.
Test [16] concerns wheat germ agglutinin (Triticum aestivum), Alexa647-labelled. Description: wheat germ agglutinin binders on compound microarrays, profiling panel, artefact control for SMM control-protein annotation, biochemical, small-molecule microarray, 635/667 nm fluorescence (AID 1140).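 Also: score merges 667 nm feature emission with signal to noise over triplicate slides.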 As to conditions: WGA-A647 binding, 635 nm fluorescence, higher = more signal.
The target in test [17] is Luciferin 4-monooxygenase (Photinus pyralis) (UniProt P08659). Description: firefly luciferase enzyme inhibitors, primary screen, biochemical, luminescence, purified enzyme, 2006 set (AID 1141).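 Also: cell-free assay with purified firefly luciferase at 100 ng per well in PBS; test concentration not given here.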 Particulars: SteadyGlo luminescence, 30 min, higher = more signal, called active from +8 up or from −8 down.

The source made the active and inactive calls.

Sequence of Fibroblast growth factor 2 (Homo sapiens) (P09038 whole entry, looked up): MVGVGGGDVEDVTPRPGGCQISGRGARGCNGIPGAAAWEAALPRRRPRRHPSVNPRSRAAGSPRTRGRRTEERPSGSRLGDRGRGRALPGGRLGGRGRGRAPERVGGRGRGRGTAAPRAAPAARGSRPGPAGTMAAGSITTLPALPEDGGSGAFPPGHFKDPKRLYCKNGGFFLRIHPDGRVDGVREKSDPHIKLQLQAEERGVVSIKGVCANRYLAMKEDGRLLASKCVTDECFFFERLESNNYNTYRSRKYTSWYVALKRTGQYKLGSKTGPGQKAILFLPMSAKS
Sequence of Focal adhesion kinase 1 (Homo sapiens) (Q05397 whole entry, looked up): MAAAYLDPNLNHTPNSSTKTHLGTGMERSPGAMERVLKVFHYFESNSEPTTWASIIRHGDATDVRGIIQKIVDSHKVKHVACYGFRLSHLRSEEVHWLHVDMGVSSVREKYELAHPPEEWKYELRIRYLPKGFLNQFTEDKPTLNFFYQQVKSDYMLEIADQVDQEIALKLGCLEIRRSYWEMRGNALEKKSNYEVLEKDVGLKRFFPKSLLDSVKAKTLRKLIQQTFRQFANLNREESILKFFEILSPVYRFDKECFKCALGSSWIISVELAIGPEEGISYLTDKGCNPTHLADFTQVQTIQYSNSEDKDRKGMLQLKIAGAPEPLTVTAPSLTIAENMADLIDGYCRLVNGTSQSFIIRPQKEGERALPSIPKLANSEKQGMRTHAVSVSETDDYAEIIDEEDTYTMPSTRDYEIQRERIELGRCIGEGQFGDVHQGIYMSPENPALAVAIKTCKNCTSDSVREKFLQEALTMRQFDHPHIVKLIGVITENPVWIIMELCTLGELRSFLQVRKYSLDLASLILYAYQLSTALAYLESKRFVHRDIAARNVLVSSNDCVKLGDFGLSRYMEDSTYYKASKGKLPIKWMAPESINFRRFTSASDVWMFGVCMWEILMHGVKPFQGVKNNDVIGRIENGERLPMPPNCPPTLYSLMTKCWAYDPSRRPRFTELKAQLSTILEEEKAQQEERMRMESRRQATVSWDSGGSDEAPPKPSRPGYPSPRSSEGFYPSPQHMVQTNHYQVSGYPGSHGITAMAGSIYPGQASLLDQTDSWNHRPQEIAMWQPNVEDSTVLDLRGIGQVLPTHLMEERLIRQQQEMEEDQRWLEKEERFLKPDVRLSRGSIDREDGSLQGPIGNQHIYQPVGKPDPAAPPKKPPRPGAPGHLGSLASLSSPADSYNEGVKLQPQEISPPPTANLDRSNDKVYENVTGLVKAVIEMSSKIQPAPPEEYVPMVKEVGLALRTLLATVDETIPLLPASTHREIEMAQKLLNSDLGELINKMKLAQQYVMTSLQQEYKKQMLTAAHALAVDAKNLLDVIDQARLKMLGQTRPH
Sequence of Follistatin (Homo sapiens) (P19883 whole entry, looked up): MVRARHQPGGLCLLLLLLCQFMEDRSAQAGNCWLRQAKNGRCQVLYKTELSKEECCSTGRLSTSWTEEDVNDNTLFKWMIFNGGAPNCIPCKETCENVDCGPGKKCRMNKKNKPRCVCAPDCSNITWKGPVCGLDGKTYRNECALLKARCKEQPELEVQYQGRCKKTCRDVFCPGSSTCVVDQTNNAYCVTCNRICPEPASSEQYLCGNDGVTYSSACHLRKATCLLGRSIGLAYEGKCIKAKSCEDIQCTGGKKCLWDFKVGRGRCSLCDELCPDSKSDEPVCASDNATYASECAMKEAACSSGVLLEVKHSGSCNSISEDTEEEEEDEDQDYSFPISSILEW
Sequence of Albumin (Bos taurus) (P02769 whole entry, looked up): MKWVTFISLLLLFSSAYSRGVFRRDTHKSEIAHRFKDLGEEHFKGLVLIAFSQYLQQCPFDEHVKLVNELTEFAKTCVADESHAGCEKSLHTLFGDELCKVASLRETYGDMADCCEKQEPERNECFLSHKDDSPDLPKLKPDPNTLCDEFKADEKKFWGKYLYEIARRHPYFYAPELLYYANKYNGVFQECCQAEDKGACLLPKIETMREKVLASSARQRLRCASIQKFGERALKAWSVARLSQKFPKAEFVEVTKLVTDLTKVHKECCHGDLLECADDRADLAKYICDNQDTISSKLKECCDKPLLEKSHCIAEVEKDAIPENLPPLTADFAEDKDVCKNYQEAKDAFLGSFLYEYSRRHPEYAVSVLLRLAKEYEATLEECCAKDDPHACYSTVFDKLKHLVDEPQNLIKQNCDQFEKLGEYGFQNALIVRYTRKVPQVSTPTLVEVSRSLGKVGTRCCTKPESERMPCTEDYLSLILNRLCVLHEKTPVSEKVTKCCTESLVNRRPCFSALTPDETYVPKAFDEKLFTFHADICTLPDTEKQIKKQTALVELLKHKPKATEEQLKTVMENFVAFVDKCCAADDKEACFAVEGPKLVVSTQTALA
Sequence of Concanavalin-A (Canavalia ensiformis) (P02866 whole entry, looked up): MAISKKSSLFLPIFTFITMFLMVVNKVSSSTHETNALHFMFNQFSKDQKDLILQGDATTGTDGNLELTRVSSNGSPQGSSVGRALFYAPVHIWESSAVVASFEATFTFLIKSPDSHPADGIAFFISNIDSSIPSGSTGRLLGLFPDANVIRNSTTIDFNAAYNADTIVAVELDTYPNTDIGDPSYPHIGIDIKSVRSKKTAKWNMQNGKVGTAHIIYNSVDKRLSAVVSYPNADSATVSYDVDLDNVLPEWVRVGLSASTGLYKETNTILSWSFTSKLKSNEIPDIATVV
Sequence of Luciferin 4-monooxygenase (Photinus pyralis) (P08659 whole entry, looked up): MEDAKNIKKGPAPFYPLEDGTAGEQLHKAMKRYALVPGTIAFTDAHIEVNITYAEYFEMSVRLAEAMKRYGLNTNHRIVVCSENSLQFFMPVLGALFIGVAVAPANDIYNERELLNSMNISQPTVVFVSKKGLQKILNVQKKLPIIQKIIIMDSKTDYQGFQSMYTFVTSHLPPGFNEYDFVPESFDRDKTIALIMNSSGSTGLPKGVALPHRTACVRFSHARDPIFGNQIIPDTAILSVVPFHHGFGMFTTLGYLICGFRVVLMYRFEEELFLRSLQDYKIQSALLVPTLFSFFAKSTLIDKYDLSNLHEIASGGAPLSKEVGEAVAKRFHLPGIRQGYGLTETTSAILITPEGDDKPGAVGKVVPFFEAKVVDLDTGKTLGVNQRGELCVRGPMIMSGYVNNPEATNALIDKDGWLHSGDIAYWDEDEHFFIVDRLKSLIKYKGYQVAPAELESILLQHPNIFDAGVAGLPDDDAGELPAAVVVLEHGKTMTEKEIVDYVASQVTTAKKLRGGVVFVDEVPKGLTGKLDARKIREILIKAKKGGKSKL

Turning to `CCOC(=O)C[C@H]1[C@H](OC(=O)c2cc3ccccc3oc2=O)[C@@H](NC(=O)c2ccc(-c3ccccc3)cc2)c2cc(OCCCO)ccc2N1C(=O)c1ccccc1`, the composite z-score with Albumin (Bos taurus) is 0.551; in test [2] it was 0.242; in test [3] it was -0.0971; in test [4], 0.274; in test [5], 0.716; in test [6], -0.0433. The composite z-score in the test with Sam68 (KHDRBS1) worked out at 1.32; in test [7], 0.475; in test [8] it was 0.858; in test [9], 0.942; in test [10], 1.2; in test [11], 0.309. Moreover, the composite z-score in [12] was found to be 0.711; in test [13], 1.34; in test [14] it was 0.92; in the test with Lefty1, 1.16; in test [16], 0.997. The composite Z-score in [1] is -0.0549 (inactive). For the same compound, the z-score in [15] is -1.24; in test [17] it was 0.207 (inactive).

Take `COC(=O)c1ccc([C@H](NC(=O)c2ccco2)[C@]2(C)C[C@H]2C2CCCCC2)cc1`: the composite z-score with Albumin (Bos taurus) is 0.678; in test [2] it was 0.0179; in test [3], -0.0391; in [4], -0.227; in test [5], 1.43; in [6], -0.164. Moreover, the composite z-score with Sam68 (KHDRBS1) is -0.552; in [7] it was -1.17; in [8] it was 0.208; in test [9] it was -0.162; in test [10] it was -0.678; in test [11], -0.59. Besides, the composite z-score in test [12] is -0.293; in [13] it was -0.633; in test [14] it was -1.11; in the test on Lefty1, -1.58; in test [16] it was 0.638. In test [1], the composite Z-score was 0.0201 (inactive). Also, the z-score in test [15] is -0.573; in test [17], 1.34 (inactive).

For the compound `O=C1OCCC=C[C@H]2OC34C=CCN(Cn5nnc6ccccc65)C(=O)[C@H]3N(CCCCCCO)C(=O)[C@@H]4C12` (stereo not given in full), the composite z-score with Albumin (Bos taurus) was -0.587; in test [2], -0.429; in test [3], -0.0532; in [4], 0.875; in [5] it was -0.591; in test [6], 0.755. The composite z-score was -0.365 with Sam68 (KHDRBS1); -1.31 in [7]; -0.718 in [8]; -0.832 in test [9]; -0.48 in test [10]; -0.235 in test [11]. For the same compound, the composite z-score in [12] was -0.907; in [13] it was -1.29; in [14] it was -1.24; with Lefty1 it was -1.28; in [16], -1.07. Further, in test [1], the composite Z-score was 0.688 (inactive). The z-score was 0.324 in test [15] and -0.718 (inactive) in test [17].

With `C=CCN1C(=O)[C@@]2(CCS(=O)(=O)c3ccccc3)N=C(c3ccc(OCCCO)cc3)O[C@H]2c2ccccc21`, the composite z-score was -0.567 with Albumin (Bos taurus); -0.0302 in test [2]; -0.0664 in test [3]; 0.277 in test [4]; 2.53 in test [5]; 0.207 in test [6]. Moreover, the composite z-score is 0.988 with Sam68 (KHDRBS1); 0.83 in [7]; 1.12 in test [8]; 1.34 in [9]; 1.25 in [10]; 0.763 in test [11]. Also, the composite z-score turned out to be 0.884 in [12]; 1.45 in test [13]; 1.78 in test [14]; 0.952 in the test with Lefty1; 0.37 in [16]. The composite Z-score in test [1] was -0.101 (inactive). Further, the z-score in test [15] was 0.821; in test [17], -1.48 (inactive).

Regarding `C[C@]1(C(=O)NC2CC2)c2ccccc2C(=O)N(Cc2ccccc2)[C@H]1c1ccc(CO)cc1`, the composite z-score with Albumin (Bos taurus) was -1.91; in [2], -0.337; in [3], -0.105; in [4], 0.168; in [5], -0.163; in test [6], 0.11. For the same compound, the composite z-score in the test on Sam68 (KHDRBS1) was -0.958; in test [7] it was -0.771; in test [8], -1.21; in [9] it was -1.12; in [10], -1.29; in test [11], 0.874. Besides, the composite z-score in test [12] was -2.17; in [13], -0.271; in [14], -0.517; in the test with Lefty1, -1.5; in [16], -1.15. Also, the composite Z-score in test [1] was -0.504 (inactive). Moreover, the z-score is -0.153 in test [15] and -0.347 (inactive) in test [17].

Turning to `N#Cc1ccc(NN2C(C(O)c3ccc(F)cc3)C=CC3C(=O)N(c4ccccc4)C(=O)C32)cc1` (stereo not given), the composite z-score in the test with Albumin (Bos taurus) was 0.824; in test [2], -0.16; in test [3], -0.138; in [4], 0.318; in test [5], 2.59; in [6], 0.905. Moreover, the composite z-score in the test on Sam68 (KHDRBS1) is -0.306; in test [7] it was -1.55; in test [8], 0.536; in [9], 1.57; in [10], 0.57; in test [11], 0.171. The composite z-score is 0.797 in test [12]; 0.0089 in test [13]; 0.866 in test [14]; -0.577 with Lefty1; 0.94 in [16]. In addition, the composite Z-score in test [1] is 0.383 (inactive). Moreover, the z-score in test [15] is 0.324; in test [17], 0.646 (inactive).

As to `CC(=O)NCCCC[C@@H]1NC(=O)[C@H]2C[C@@H](C(=O)NCCCC[N+](C)(C)C)[C@@H](c3cccc(OCCO)c3)N2C1=O`, the composite z-score in the test with Albumin (Bos taurus) is -1.1; in test [2] it was 0.204; in [3] it was -0.0974; in test [4], 0.704; in test [5], 1.75; in test [6], 1.16. Further, the composite z-score in the test on Sam68 (KHDRBS1) is 0.719; in test [7] it was 1.49; in test [8], 1.1; in test [9], 1.57; in test [10], -0.416; in [11], 0.191. Further, the composite z-score in test [12] was 0.231; in [13] it was 1.47; in test [14] it was 1.85; with Lefty1, 1.71; in test [16] it was 0.552. Besides, in test [1], the composite Z-score is 2.16 (inactive). The z-score in test [15] was 0.584; in [17] it was -1.42 (inactive).
